Hits are enriched below; roughly 19% of the tested compounds scored in any of these assays.
HepG2 tox = qHTS for Inhibitors of TGF-b: Cytotox Counterscreen. HepG2 CAGA-GFP viability, ATP luminescence, 18 h. Potency, µM (top dose mostly 46.1 µM), for the others: top-dose activity change, negative = cytotoxicity, usual class: cytotoxic. 410,000 tested, 0.76% active; further: potency means the concentration at half of the fitted maximal effect
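HepG2 CAGA-GFP cells (1000/well, DMEM with 1% FBS) received compound, then TGF-beta at 500 pg/mL final, and were incubated 18 hours at 37 degrees C. Viability was read by CellTiter-Glo luminescence. Media-only wells were set as complete cell-killing and DMSO as no toxicity.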
TDP1 cell noCPT = qHTS for Inhibitors of human tyrosyl-DNA phosphodiesterase 1 (TDP1): qHTS in cells in absence of CPT; Potency, µM (titrated, usually from 46.2 µM), inactives show at the highest dose activity change, negative = growth inhibition, usual class: inhibitors; 420,000 tested, 15% active; DT40 Tdp1-/- hTDP1 cells, no CPT, ATP luminescence, 48 h; AID 686978, 2013; further: potency means the concentration at half of the fitted maximal effect; on the % scale 0 is the no-effect control and ±100 the full control effect; nearly all actives have a fitted effect of over 55% in size
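Chicken DT40 Tdp1-/- cells complemented with human TDP1, screened without camptothecin (DMSO vehicle only), 400 cells/well. Compounds pin-transferred, cells incubated at 37 °C for at least 48 hr. Growth read as ATP-dependent luminescence (CellTiter-Glo, 30 min at RT).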
IL1B secr inh = qHTS for Inhibitors of Inflammasome Signaling: IL-1-beta AlphaLISA Primary Screen; THP-1 LPS/ATP IL-1B secretion, AlphaLISA, 16 h; stronger effect = lower value; activity change, % at 57.5 µM; 360,000 tested, 4.7% active; AID 743279, 2014; in the data active means activity change below about -50%; inconclusive means mostly about -30% to -49%; further: on the % scale 0 is the no-effect control and ±100 the full control effect
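THP-1 cells pretreated 1 hr with compounds (up to 57.5 uM final), then stimulated with LPS (250 ng/mL final) plus ATP (1.25 mM final); secreted IL-1B measured by AlphaLISA after 16 hr, decreased signal indicating inhibition.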
DT40 TDP1 CPT = qHTS for Inhibitors of human tyrosyl-DNA phosphodiesterase 1 (TDP1): qHTS in cells in presence of CPT | chicken DT40 Tdp1-/-;hTDP1 cells + 20 nM CPT, ATP luminescence, 48 h | Potency, µM (doses to about 46.2 µM), inactives show top-dose activity change, negative = growth inhibition, usual class: inhibitors | 420,000 tested, 12% active | AID 686979, 2013; further: potency means the concentration at half of the fitted maximal effect; on the % scale 0 is the no-effect control and ±100 the full control effect; nearly all actives have a fitted effect of over 55% in size
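Chicken DT40 Tdp1-/- cells stably complemented with human TDP1 were seeded at 400 cells/well in medium containing 20 nM camptothecin, exposed to pin-transferred compounds, and grown at 37 °C for at least 48 hr. Viability was read as ATP luminescence.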
TGFb inhibitor = qHTS for Inhibitors of TGF-b | Potency, µM (top dose mostly 46.1 µM), inactives show top-dose activity, negative = inhibition, hits mostly inhibitors | 410,000 tested, 1.2% active | HepG2 CAGA-GFP TGF-b/SMAD3 reporter, GFP fluorescence, 18 h; TGF-beta stimulated, 500 pg/mL final; further: potency means the concentration at half of the fitted maximal effect; on the % scale 0 is the no-effect control and ±100 the full control effect; nearly all actives have a fitted effect of over 65% in size
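HEPG2 CAGA-GFP cells (1000/well, DMEM with 1% FBS) were pre-incubated 2 h at 37 degrees C, given compound by pin tool, then stimulated with TGF-beta at 500 pg/mL final for 18 h before per-cell GFP fluorescence imaging.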
S-ASM inh = Inhibitors of Secretory Acid Sphingomyelinase (S-ASM): qHTS; Sphingomyelin phosphodiesterase (Homo sapiens), P17405; placental ASM, HMU-PC fluorogenic substrate, 60 min; Potency, µM (top dose mostly 57.5 µM), for inactives: at the top dose activity change, negative = inhibition, hits mostly inhibitors; 340,000 tested, 0.006% active; AID 504937, 2011; further: potency means the concentration at half of the fitted maximal effect
Target sequence (P17405 47-631 limits assumed): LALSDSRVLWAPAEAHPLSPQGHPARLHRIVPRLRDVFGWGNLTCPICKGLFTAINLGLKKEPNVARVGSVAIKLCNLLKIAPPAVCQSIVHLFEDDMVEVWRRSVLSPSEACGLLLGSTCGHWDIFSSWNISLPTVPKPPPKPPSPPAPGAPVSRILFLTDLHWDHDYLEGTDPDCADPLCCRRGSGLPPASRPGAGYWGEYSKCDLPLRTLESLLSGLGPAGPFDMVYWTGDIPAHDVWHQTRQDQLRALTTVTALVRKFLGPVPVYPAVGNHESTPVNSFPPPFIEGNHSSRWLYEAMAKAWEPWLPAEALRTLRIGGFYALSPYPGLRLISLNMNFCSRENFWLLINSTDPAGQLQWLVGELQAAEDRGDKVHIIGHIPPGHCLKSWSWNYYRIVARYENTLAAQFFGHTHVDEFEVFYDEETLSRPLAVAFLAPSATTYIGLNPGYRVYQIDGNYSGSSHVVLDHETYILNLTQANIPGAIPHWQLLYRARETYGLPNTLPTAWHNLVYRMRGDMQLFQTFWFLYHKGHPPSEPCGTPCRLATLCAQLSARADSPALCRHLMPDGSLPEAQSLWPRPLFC
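HMU-PC0 cleavage (9 uM final) by human placental ASM, 60 min at 37 °C following 10 min compound exposure at RT; stopped at pH 10, fluorescence Ex 386/Em 447 nm.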
* = called active by the depositor; ? = inconclusive; . = no result shown. Unless noted, the call rests on the fitted dose curve; in most records, active means well fitted curve in the direction sought with a large enough effect; inconclusive means small, poorly fitted or top-dose-only effect, or another doubt; inactive means no such curve, though single readings can be large; an effect the other way counts as inactive or inconclusive.

SMILES | HepG2 tox | TDP1 cell noCPT | IL1B secr inh | DT40 TDP1 CPT | TGFb inhibitor | S-ASM inh
CCCCc1nc2sc3c(=O)n(N)cnc3c2c2c1CCCC2 | -3.0% | ? | 8.0 | -25.0% | -5.9% | 0.7%
COCCN(C(=O)COC(=O)c1ccc2[nH]c(C)c(C)c2c1)c1c(N)n(Cc2ccccc2)c(=O)[nH]c1=O | 4.5% | 0.0% | -27.3 | -22.4% | -3.7% | 10.7%
O=C(O)CNC(=O)CNC(=O)CNC(=O)CSC(=O)c1ccccc1 | . | -2.4% | . | -0.9% | . | .
O=C(NCc1ccncc1)C(=O)Nc1nc(C23CC4CC(CC(C4)C2)C3)cs1 | -11.3% | 20.6µM* | 0.0 | 20.6µM* | ? | -2.1%
COc1cc(CNCCCN2CCOCC2)ccc1OCC(=O)Nc1cccc(C(F)(F)F)c1 | -37.1% | ? | ? | ? | 25.0% | -0.2%
Cc1cc(C(=O)Cn2nnc3ccccc3c2=O)c(C)n1Cc1cccs1 | -15.3% | 18.4µM* | -10.8 | 29.1µM* | -33.2% | -7.9%
O=C(/C=C/c1cccc(C(F)(F)F)c1)Nc1cccc(C(F)(F)F)c1 | -99.0% | 23.1µM* | -92.4* | 23.1µM* | ? | -21.2%
CC(C)NC(=O)/C(C#N)=C/c1cccc(NC(=O)c2ccccc2Cl)c1 | -69.1% | 14.6µM* | -103.9* | ? | ? | -2.6%
C/C(CC(=O)Nc1ccc(N(C)C)cc1)=N\NC(=O)c1cnccn1 | -1.2% | ? | 0.0 | -5.0% | -14.5% | 5.3%
OC(COCCC12CC3CC(CC(C3)C1)C2)CN1CCCC1 (stereo unspecified) | -42.3% | ? | -2.1 | 18.4µM* | -10.7% | 4.8%
Cc1cccc(NC(=S)N(CCc2nc3cc(C)c(C)cc3[nH]2)Cc2cccnc2)c1 | -24.8% | -15.6% | 2.9 | 0.2% | 4.2% | -0.8%
O=[N+]([O-])c1c(NCCCO)cc(N2CCN(Cc3ccc4c(c3)OCO4)CC2)c2nonc12 | -39.5% | 5.8µM* | -10.0 | 6.51µM* | -14.7% | -7.6%
Cc1ccc(CCNC(=O)CCCc2nnc3n(C)c(=O)c4sccc4n23)cc1 | -7.3% | ? | . | ? | -8.5% | .
CCN(CC)C(=O)CSc1nc2cc(S(=O)(=O)N3CCOCC3)ccc2n1CC | -4.3% | -15.0% | 0.5 | 0.9% | 0.3% | .
C=CCN=C1N[C@@H](c2ccccc2)C(C(=O)OC)=C(C)N1CCOC | -12.6% | -23.3% | -7.5 | -27.5% | -15.8% | 12.4%
CCc1ccccc1NCc1nnc2n1CCCCC2 | -11.0% | -9.3% | . | 1.2% | -8.2% | .
CCCn1c(N)c(C(=O)CSc2nc3ccccc3s2)c(=O)[nH]c1=O | 1.0% | 16.4µM* | 48.0 | 20.6µM* | ? | 0.6%
Cc1c(OCC(=O)C(C)(C)C)ccc2c(-c3ccccc3)cc(=O)oc12 | -40.8% | 16.4µM* | -63.5* | ? | ? | -3.5%
Cc1cccc(N2C(=O)c3cccc4c(N(C)CCO)ccc(c34)C2=O)c1 | -21.1% | 18.4µM* | 34.4 | ? | 128.0% | 48.9%
CC(C)OCCCN1CC(=O)N2C(c3cccc([N+](=O)[O-])c3)c3[nH]c4ccccc4c3C[C@H]2C1=O (stereo partly specified) | -29.4% | -18.9% | 0.0 | ? | ? | -17.4%
COc1ccc(S(=O)(=O)Nc2ccc3c(c2)C(=O)N([C@H](C)CO)C[C@H](C)[C@@H](CN(C)C(=O)Nc2ccc4c(c2)OCO4)O3)cc1 | -14.9% | 21.1% | -18.0 | -2.5% | 3.1% | 3.5%

Compound activity as filed in PubChem BioAssay.
